Experiment [1] has as its target Voltage-gated inwardly rectifying potassium channel KCNH2 (Homo sapiens) (UniProt Q12809). The experiment is described as follows: qHTS Assay for Small Molecule Inhibitors of the Human hERG Channel Activity (AID 588834).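 Note: lower thallium flux fluorescence means stronger hERG block; nearly all actives have a fitted effect of over 50% in size.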 Note: potency is the fitted concentration of half-maximal effect. In outline: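 Kinetic FDSS fluorescence; U2OS + hERG BacMam (~100 virus particles/cell); FluxOR Tl+ flux; ~10 min cpd; AC50 (Hill).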
In general terms: Quantitative high-throughput screening tests each substance at several concentrations.

For experiment [2], the target named is Glutaminase kidney isoform, mitochondrial (Homo sapiens) (UniProt O94925). In words: qHTS for Inhibitors of Glutaminase (GLS): LOPAC Validation (AID 624146). Note: nearly all actives have a fitted effect of over 60% in size. Note: potency is the fitted concentration of half-maximal effect. In short, it runs like this: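 Two-point fluorescence kinetic (t0, 30 min RT) for hKGA; glutamate detected via glutamate oxidase–HRP–Amplex Red. Substrate: 1 mM L-glutamine solution; buffer 45 mM KH2PO4, pH 8.2.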
Glutaminase kidney isoform, mitochondrial (Homo sapiens), sequence (O94925 whole entry, looked up, canonical isoform): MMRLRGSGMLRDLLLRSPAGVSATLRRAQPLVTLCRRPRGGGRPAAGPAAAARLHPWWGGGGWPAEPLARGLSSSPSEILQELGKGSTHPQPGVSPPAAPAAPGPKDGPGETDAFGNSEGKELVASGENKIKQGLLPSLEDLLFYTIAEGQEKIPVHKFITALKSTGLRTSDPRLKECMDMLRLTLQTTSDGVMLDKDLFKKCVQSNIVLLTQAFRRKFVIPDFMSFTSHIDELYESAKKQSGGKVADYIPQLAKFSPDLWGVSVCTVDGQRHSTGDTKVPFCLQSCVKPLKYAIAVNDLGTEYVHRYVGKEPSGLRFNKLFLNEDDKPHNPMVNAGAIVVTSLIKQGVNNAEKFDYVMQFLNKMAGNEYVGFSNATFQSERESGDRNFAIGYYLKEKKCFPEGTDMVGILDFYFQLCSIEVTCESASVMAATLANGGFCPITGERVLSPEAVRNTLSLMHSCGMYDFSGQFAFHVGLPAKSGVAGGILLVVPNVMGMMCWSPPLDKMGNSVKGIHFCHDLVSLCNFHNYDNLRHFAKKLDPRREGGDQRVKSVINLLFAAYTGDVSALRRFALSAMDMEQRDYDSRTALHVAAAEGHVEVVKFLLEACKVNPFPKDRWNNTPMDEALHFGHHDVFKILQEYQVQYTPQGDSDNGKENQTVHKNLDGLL

Experiment [3] is described as follows: qHTS of Trypanosoma Brucei Inhibitors: LOPAC Validation (AID 624147). In short, it runs like this: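 Luminescent Kinase-Glo Plus end-point after 45 min room-temperature reaction of T. brucei pyruvate kinase started with 130 uM ADP (final). Buffer TEA 50 mM pH 7.2 with KCl, MgCl2, BSA, Tween-20; titration-based qHTS with fitted concentration-effect curves.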

Experiment [4] concerns the target Glucagon-like peptide 1 receptor (Homo sapiens) (UniProt P43220). In words: qHTS of GLP-1 Receptor Agonists: LOPAC Validation (AID 624148).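 Note: luminescence from a luciferase reporter switched on by cAMP; higher luminescence signal means agonism.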 In outline:
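Agonism scored as increased luciferase luminescence driven by cAMP in HEK293 clones carrying GLP-1R. Cells settled 12 hours, received compound for 4-6 hr at 37 deg C, 5% CO2, and were read after 12 min detection reagent at RT.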

Experiment [5] can be described thus: qHTS of Nrf2 Activators: LOPAC Validation (AID 624149). In outline:
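ARE reporter activation measured in AREc32 firefly luciferase cells after 24 hr compound exposure; Steady-Glo luminescence.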

Experiment [6] can be described thus: HTS Assay for Allosteric Antagonists of the Human D2 Dopamine Receptor: Hit Validation in HTRF (AID 624455).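 Note: stable D1 dopamine receptor cell line scored for blocking the D1 response.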 In outline:
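Signal from an HTRF read-out in D1-expressing stable cells gave hit activity as inhibition of the D1 response.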
On the technique in general: TR-FRET usually uses a lanthanide donor and a delayed reading to cut background.

Molecules are shown by their SMILES. Inconclusive results are not listed. The source made the active and inactive calls. Calls come from the whole dose curve; as a rule, active = well fitted curve in the direction sought with a large enough effect; inconclusive = small, poorly fitted or top-dose-only effect, or another doubt; inactive = no such curve, though single readings can be large; an effect the other way counts as inactive or inconclusive. Residues, ends and D or L forms follow the SMILES beside them. *: point of attachment. Cbz = O=C(OCc1ccccc1)*

Glucagon-like peptide 1 receptor (Homo sapiens), sequence (P43220 whole entry, looked up): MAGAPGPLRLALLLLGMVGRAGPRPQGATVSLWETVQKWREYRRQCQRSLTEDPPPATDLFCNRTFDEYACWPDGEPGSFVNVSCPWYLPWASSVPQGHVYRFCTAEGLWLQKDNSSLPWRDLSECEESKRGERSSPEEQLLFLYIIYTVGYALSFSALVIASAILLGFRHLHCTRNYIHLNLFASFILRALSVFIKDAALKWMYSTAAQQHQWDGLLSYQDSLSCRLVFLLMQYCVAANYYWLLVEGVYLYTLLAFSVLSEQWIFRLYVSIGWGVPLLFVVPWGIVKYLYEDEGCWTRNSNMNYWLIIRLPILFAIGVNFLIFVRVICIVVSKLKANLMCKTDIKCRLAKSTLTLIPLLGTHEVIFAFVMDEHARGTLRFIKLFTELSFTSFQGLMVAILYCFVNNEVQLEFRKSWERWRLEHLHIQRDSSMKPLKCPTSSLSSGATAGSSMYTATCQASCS
Voltage-gated inwardly rectifying potassium channel KCNH2 (Homo sapiens), sequence (Q12809 whole entry, looked up): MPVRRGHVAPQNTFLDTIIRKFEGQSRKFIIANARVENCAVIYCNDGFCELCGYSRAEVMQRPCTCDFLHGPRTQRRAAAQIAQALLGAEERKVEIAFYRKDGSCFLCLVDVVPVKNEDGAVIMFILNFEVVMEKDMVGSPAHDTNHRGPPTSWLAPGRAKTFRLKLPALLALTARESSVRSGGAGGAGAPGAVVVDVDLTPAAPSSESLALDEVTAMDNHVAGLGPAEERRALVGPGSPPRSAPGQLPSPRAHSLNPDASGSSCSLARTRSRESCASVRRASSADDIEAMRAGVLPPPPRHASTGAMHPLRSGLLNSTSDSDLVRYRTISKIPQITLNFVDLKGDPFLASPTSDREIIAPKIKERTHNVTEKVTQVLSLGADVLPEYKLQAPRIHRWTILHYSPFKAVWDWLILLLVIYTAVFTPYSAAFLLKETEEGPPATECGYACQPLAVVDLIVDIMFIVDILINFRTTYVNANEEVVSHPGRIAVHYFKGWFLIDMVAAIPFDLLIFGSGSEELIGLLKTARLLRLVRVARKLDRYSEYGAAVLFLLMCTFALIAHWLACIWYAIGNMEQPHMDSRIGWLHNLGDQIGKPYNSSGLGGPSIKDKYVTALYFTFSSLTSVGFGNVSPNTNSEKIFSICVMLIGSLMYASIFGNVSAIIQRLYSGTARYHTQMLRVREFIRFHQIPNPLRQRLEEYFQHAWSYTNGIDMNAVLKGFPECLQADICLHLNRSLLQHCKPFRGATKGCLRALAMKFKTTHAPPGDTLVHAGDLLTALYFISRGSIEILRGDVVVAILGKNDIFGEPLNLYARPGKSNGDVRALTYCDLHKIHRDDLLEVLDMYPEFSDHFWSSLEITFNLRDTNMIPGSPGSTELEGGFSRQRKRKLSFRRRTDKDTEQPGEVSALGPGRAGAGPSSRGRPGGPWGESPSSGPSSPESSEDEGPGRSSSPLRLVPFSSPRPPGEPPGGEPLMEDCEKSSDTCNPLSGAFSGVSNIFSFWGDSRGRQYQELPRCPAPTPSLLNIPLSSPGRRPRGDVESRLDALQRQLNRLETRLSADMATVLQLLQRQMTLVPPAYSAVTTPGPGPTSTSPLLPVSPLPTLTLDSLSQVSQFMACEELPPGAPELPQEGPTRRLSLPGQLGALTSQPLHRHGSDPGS

Take `O=C(O)c1ccccc1Nc1ccccc1`: the Potency result in experiment [1], in experiment [2], in experiment [3], in experiment [4], in experiment [5] and in experiment [6] was “inactive” in each case.

For the compound `NC1(C(=O)O)CCCCC1`, the Potency entry in experiment [1], in experiment [2], in experiment [3], in experiment [4], in experiment [5] and in experiment [6] was “inactive” each time.

For the compound `COC1(C2=NCCN2)COc2ccccc2O1` (centres undefined), the Potency entry in experiment [1], in experiment [2], in experiment [3], in experiment [4], in experiment [5] and in experiment [6] was “inactive” in each case.

With `CCCCS(=N)(=O)CC[C@H](N)C(=O)O` (some centres undefined), the Potency result in experiment [1], in experiment [2], in experiment [3], in experiment [4], in experiment [5] and in experiment [6] was “inactive” in each case.

For `N[C@@H](CCC(=O)N[C@H](CSN=O)C(=O)NCC(=O)O)C(=O)O`, the Potency entry in experiment [1], in experiment [2], in experiment [3], in experiment [4], in experiment [5] and in experiment [6] was “inactive” in each case.

In the case of `O=c1onc2cnc3ccccc3n12`, the Potency entry in experiment [1], in experiment [3], in experiment [4], in experiment [5] and in experiment [6] was “inactive” in each case. For the same compound, the Potency in experiment [2] was 7.08 µM (active).

Regarding `O=c1[nH]c2ccccc2c2ccccc12`, the Potency entry in experiment [1], in experiment [2], in experiment [3], in experiment [4], in experiment [5] and in experiment [6] was “inactive” each time.

Regarding `CC(C)C[C@H](NC(=O)C1OC1C(=O)O)C(=O)NCCCCN=C(N)N` (some centres undefined), the Potency result in experiment [1], in experiment [2], in experiment [3], in experiment [4], in experiment [5] and in experiment [6] was “inactive” throughout.

For `CCCn1c(=O)c2[nH]c(C3CCCC3)nc2n(CCC)c1=O`, the Potency entry in experiment [1], in experiment [2], in experiment [3], in experiment [4], in experiment [5] and in experiment [6] was “inactive” in each case.

For the compound `COc1cc(C(O)C(=O)O)ccc1O` (centres undefined), the Potency entry in experiment [1], in experiment [3], in experiment [4], in experiment [5] and in experiment [6] was “inactive” throughout. The Potency in experiment [2] was 2.82 µM (active).

For `NCC(O)(CS(=O)(=O)O)c1ccc(Cl)cc1` (centres undefined), the Potency result in experiment [1], in experiment [2], in experiment [3], in experiment [4], in experiment [5] and in experiment [6] was “inactive” in each case.

On to `Nc1ccc(-c2nc3ccc(-c4nc5ccc(N)cc5[nH]4)cc3[nH]2)cc1`, for which the Potency entry in experiment [1], in experiment [3], in experiment [4], in experiment [5] and in experiment [6] was “inactive” in each case. Further, the Potency in experiment [2] is 5.01 µM (active).

In the case of `O=C(OCCN1CCOCC1)C1(c2ccccc2)CCCCC1`, the Potency result in experiment [1], in experiment [2], in experiment [3], in experiment [4], in experiment [5] and in experiment [6] was “inactive” in each case.

For the compound `CCCC[C@@]1(C2CCCC2)Cc2cc(OCC(=O)O)c(Cl)c(Cl)c2C1=O`, the Potency result in experiment [1], in experiment [2], in experiment [3], in experiment [4], in experiment [5] and in experiment [6] was “inactive” each time.

On to `Cc1nc(N=Nc2ccc(S(=O)(=O)O)cc2S(=O)(=O)O)c(COP(=O)(O)O)c(C=O)c1O`, for which the Potency entry in experiment [1], in experiment [2], in experiment [3], in experiment [4], in experiment [5] and in experiment [6] was “inactive” in each case.

Take `CCCCCCCCCCC/C=C\C(C)(C)/C=C\CCCC(=O)O`: the Potency entry in experiment [1], in experiment [2], in experiment [3], in experiment [4], in experiment [5] and in experiment [6] was “inactive” each time.

Turning to `CC(=O)[C@H]1CCC2C3CC=C4C[C@@H](OS(=O)(=O)O)CC[C@]4(C)C3CC[C@@]21C` (some centres undefined), the Potency result in experiment [1], in experiment [2], in experiment [3], in experiment [4], in experiment [5] and in experiment [6] was “inactive” each time.

Regarding `CC[N+](CC)(CC)CC(=O)Nc1c(C)cccc1C`, the Potency result in experiment [1], in experiment [2], in experiment [3], in experiment [4], in experiment [5] and in experiment [6] was “inactive” throughout.

Take `COC(=O)C(N)Cc1ccc(Cl)cc1` (centres undefined): the Potency entry in experiment [1], in experiment [2], in experiment [3], in experiment [4], in experiment [5] and in experiment [6] was “inactive” in each case.

For `Nn1nnc2ccccc21`, the Potency entry in experiment [1], in experiment [2], in experiment [3], in experiment [4], in experiment [5] and in experiment [6] was “inactive” in each case.

Regarding `CC(C)C[C@H](NC(=O)[C@H](O)[C@H](N)Cc1ccccc1)C(=O)O`, the Potency result in experiment [1], in experiment [2], in experiment [3], in experiment [4], in experiment [5] and in experiment [6] was “inactive” throughout.

For `O=C1NC(=O)c2cc(Nc3ccccc3)c(Nc3ccccc3)cc21`, the Potency is 12.6 µM (active) in experiment [1] and 2.51 µM (active) in experiment [2]. Besides, the Potency entry in experiment [3], in experiment [4], in experiment [5] and in experiment [6] was “inactive” throughout.

Regarding `OC[C@H]1NC[C@@H](O)[C@@H]1O`, the Potency entry in experiment [1], in experiment [2], in experiment [3], in experiment [4], in experiment [5] and in experiment [6] was “inactive” each time.

As to `Cc1nc(N=Nc2ccc(C(=O)O)cc2)c(COP(=O)(O)O)c(C=O)c1O`, the Potency entry in experiment [1], in experiment [2], in experiment [3], in experiment [4], in experiment [5] and in experiment [6] was “inactive” in each case.

As to `Cc1cc2c(cc1Cl)N(C(=O)Nc1ccnc3ccccc13)CC2`, the Potency result in experiment [1], in experiment [3], in experiment [4], in experiment [5] and in experiment [6] was “inactive” throughout. Besides, in experiment [2], the Potency was 7.08 µM (active).

Consider `CC(C)[C@H](NC(=O)OCc1ccccc1)C(=O)N[C@H](C=O)Cc1ccccc1` (Cbz-Val-Phe-aldehyde), for which the Potency entry in experiment [1], in experiment [2], in experiment [3], in experiment [4], in experiment [5] and in experiment [6] was “inactive” throughout.

With `CCC(=O)N1CCN(C(=O)c2ccccc2)CC1`, the Potency entry in experiment [1], in experiment [2], in experiment [3], in experiment [4], in experiment [5] and in experiment [6] was “inactive” each time.

Consider `COCc1nc2c([nH]1)c(=O)n(C)c(=O)n2CC(C)C`, for which the Potency entry in experiment [1], in experiment [2], in experiment [3], in experiment [4], in experiment [5] and in experiment [6] was “inactive” throughout.

For the compound `CCC1(O)CC2CN(CCc3c([nH]c4ccccc34)[C@@](C(=O)OC)(c3cc4c(cc3OC)N(C=O)C3[C@]45CCN4CC=C[C@@](CC)([C@@H](OC(C)=O)[C@]3(O)C(=O)OC)[C@H]45)C2)C1` (some centres undefined), the Potency entry in experiment [1], in experiment [3], in experiment [4], in experiment [5] and in experiment [6] was “inactive” throughout. Further, the Potency in experiment [2] is 7.08 µM (active).

(Values after PubChem BioAssay (NCATS).)
